Here are results for 39 compounds from ChEMBL document CHEMBL3988442, “University of Dundee, Small-Polar-MMV Screening Library” (2021).

The test deals with AMP-activated protein kinase, AMPK (Homo sapiens) (UniProt P54646+O43741+P54619+Q9UGJ0+Q9Y478+Q13131+Q9UGI9). The test can be described thus: AMP-dependent Kinase enzyme assay. An in vitro enzyme assay that detects ADP turnover that is directly proportional to AMPK activity. This uses naive AMPK that is activated during the assay with MK-8722. It is filed as functional. Set-up: scale not given: direction of the effect not stated beside the values. The following applies: 30 µM.
On to `COCC(C)(O)CNC(=O)c1cc(-c2ccc(F)cc2)nn1C` (centres undefined), for which the Percent Effect was 2.75%.
Take `CN(C)Cc1cccc(-c2cccnc2C(=O)NCc2ccco2)c1`: the Percent Effect came out at 20%.
In the case of `CCCS(=O)(=O)CC(=O)Nc1ccsc1`, the Percent Effect is -1.52%.
As to `COc1cccc(OCC2CCCN(c3cc(C(N)=O)ccn3)C2)c1` (centres undefined), the Percent Effect stood at 4.97%.
With `O=C(Nc1ccc2c(c1)C(=O)NC2=O)c1cccs1`, the Percent Effect was found to be 16.2%.
Turning to `Cc1cc(-n2cccn2)ccc1CN1CCOCC(CN(C)C)C1` (centres undefined), the Percent Effect is -0.486%.
In the case of `CSCCN1CCC(NC(=O)c2cccc(C3CCCNC3)c2)CC1` (centres undefined), the Percent Effect is -2.91%.
`Cc1nn(C)c2nc(N3CCCCC3c3nccs3)sc12` (centres undefined): the Percent Effect was found to be 5.6%.
With `Cc1ccc2[nH]c(CNC(=O)C3CC4(CCNCC4)CN3C)nc2c1C` (centres undefined), the Percent Effect is -16.1%.
The value for `Cn1cnnc1C1CCCN(Cc2nc(Cc3ccccc3)no2)C1` (centres undefined) was 12.2%; that for `CC(C)c1nc(CN2CCN(C(=O)OC(C)(C)C)C(C)C2)no1` (centres undefined) was 1.33%.
The same measure for `COc1ccccc1C(=O)N1CCN(C(=O)CCCc2cn[nH]c2)CC1`: -2.48%; for `COC(=O)c1ccc(N(C(=O)c2cc(Cl)ccn2)C(C)C)c(C)c1`: -4.91%; for `C[C@H](O)c1cnn(-c2ccccc2)c1`: 3.7%.
In the case of `COc1cnc(N2CCN(C)CC2)nc1-c1ccnn1C`, the Percent Effect is 0.474%.
On to `CC(CC(=O)c1ccccc1)NC(=O)c1ccon1` (centres undefined), for which the Percent Effect came out at 8.5%.
For the compound `O=C(NCc1cc(Br)cs1)Nc1cn[nH]c1`, the Percent Effect was -0.469%.
The same measure for `Cc1ccc2[nH]c(CN(C)Cc3ccccc3C(=O)O)nc2c1`: 4.71%; for `Cc1cccn2cc(CN3CCC(N4CCN(C)C4=O)CC3)nc12`: 0.324%.
On to `CN(C)CCNC(=O)CCC1CCN(C(=O)c2ccc(O)cn2)CC1`, for which the Percent Effect turned out to be 7.4%.
The same measure for `COCc1cc(NCCCSc2nnc(C)s2)ncn1`: 8.32%; for `COc1cccc(F)c1C(C)NC(=O)NCc1cnc(C)s1` (centres undefined): 10.2%.
Consider `CC(NC(=O)NCc1cccnc1N(C)C)c1cccs1` (centres undefined), for which the Percent Effect was -8.61%.
Consider `CC(Cc1cccc(F)c1)C(=O)NS(=O)(=O)c1cnn(C)c1` (centres undefined), for which the Percent Effect is -5.21%.
`Cc1ccc(OCC(=O)N2CCOCC(O)(CN3CCCC3)C2)cc1C` (centres undefined): the Percent Effect was found to be 8.56%.
Regarding `NC(=O)C(NC1CCN(Cc2ccc(F)cc2)CC1)c1ccccc1` (centres undefined), the Percent Effect was -4.88%.
In the case of `Cc1ncsc1C(=O)OCCN1CCCc2ccccc21`, the Percent Effect came out at 8.19%.
The same measure for `CCC(NC(=O)c1cc(NC(C)=O)ccc1Cl)c1cc(C)ccn1` (centres undefined): 2.39%; for `CC(C)[C@@H]1CN(C(=O)CN(C)Cc2ccccc2)C[C@H]1C(=O)O`: 2.94%; for `Cc1cc(CN(C)C(=O)c2cc(COc3ccccc3)[nH]n2)n[nH]1`: 1.22%.
The value for `Cc1noc(C2CCCN(Cn3cc(Br)cn3)C2)n1` (centres undefined) was -2.31%; that for `CC(C)n1cc(CN(C)C[C@@H]2CCCN3CCCC[C@H]23)cn1` was 3.96%.
Regarding `O=C(NCc1ccc(N2CCSCC2)cc1)NCc1cc[nH]n1`, the Percent Effect is -0.457%.
As to `CCn1nc(C(C)C)cc1C(=O)NCC1CCCN(c2ccccn2)C1` (centres undefined), the Percent Effect came to 6.64%.
Regarding `O=C(NCC1CCS(=O)(=O)C1)N(Cc1ccco1)C1CC1` (centres undefined), the Percent Effect is -4.86%.
`COC(=O)N1CCCCC1C(=O)N1CCCN(c2ccnc(C)c2)CC1` (centres undefined): the Percent Effect is -3.17%.
Consider `CCOC(=O)c1ccc(S(=O)(=O)NCC(CC)N2CCCC2)cc1` (centres undefined), for which the Percent Effect is -6.04%.
Turning to `Cc1ccc(Oc2cc(CN)ccn2)cc1C`, the Percent Effect is -98.1%.
As for `CN1C[C@H](c2ccccc2)[C@H]2CN(C(=O)Cc3cccc(O)c3)CC[C@H]21`, the Percent Effect is 15.8%.
